# From PubChem BioAssay (NCATS)
# “And” between values parts separate entries of the source, which are not always exact repeats. Equal values may be shown once. Records with an inconclusive call do not appear. The source made the active and inactive calls. Unless noted, calls come from the whole dose curve; as a rule, active = well fitted curve in the direction sought with a large enough effect; inconclusive = small, poorly fitted or top-dose-only effect, or another doubt; inactive = no such curve, though single readings can be large; an effect the other way counts as inactive or inconclusive. Starred links: 1 amine or outer side, 2 acyl side, 3 side chain; linkers in the order of their positions; H or OH if unused. Positions of bridges follow the written chain, without caps; N, C: chain ends. Non-standard residues stand in square brackets, D forms with d. Residues, ends and D or L forms follow the SMILES beside them. *: point of attachment. X4 = NC1=N[C@@H](O)C[C@H]([C@H](N[*:1])C(=O)[*:2])N1; ΔAla(3-NHCONH2) = NC(=O)NC=C(N)C(=O)O; β3hOrn = NCCC[C@H](N)CC(=O)*; Dap = NC[C@H](N)C(=O)O
# Experiments:
# [1] = target: Ubiquitin carboxyl-terminal hydrolase 1 (Homo sapiens) (UniProt O94782); experiment: Inhibitors of USP1/UAF1: Pilot qHTS (AID 504865); details: purified USP1/UAF1, Ub-rhodamine cleavage fluorescence; series mostly up to 54.9 µM;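 note: rhodamine fluorescence freed from ubiquitin-rhodamine substrate followed over time; top concentration of the series differs between compounds; % is set by controls: 0 for no effect and ±100 for the full control effect; nearly all actives have a fitted effect of over 35% in size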
# Sequence of Ubiquitin carboxyl-terminal hydrolase 1 (Homo sapiens) (O94782 whole entry, looked up): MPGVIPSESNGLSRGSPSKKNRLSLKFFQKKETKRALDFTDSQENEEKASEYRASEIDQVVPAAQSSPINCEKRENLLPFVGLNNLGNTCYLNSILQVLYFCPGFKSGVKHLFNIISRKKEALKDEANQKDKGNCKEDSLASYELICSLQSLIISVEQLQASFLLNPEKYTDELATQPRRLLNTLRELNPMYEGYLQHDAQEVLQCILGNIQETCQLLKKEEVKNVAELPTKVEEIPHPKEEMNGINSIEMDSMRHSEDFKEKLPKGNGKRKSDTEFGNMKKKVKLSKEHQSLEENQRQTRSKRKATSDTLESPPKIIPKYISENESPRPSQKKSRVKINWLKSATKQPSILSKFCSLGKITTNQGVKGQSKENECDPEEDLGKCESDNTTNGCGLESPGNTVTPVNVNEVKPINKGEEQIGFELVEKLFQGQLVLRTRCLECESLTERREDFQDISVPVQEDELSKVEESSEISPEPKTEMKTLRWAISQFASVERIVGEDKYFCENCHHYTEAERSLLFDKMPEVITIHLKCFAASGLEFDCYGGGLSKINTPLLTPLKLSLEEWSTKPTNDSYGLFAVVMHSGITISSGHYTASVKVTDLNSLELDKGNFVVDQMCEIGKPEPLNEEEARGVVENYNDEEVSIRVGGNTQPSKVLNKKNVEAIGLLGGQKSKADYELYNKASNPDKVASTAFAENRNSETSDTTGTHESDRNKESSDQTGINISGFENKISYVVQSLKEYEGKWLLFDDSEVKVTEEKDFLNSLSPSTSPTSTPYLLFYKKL
# In short: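 In 50mM HEPES pH 7.8 containing 0.5mM EDTA, 1mM TCEP, 0.1 mg/ml BSA and 0.01% Tween-20, 1nM USP1/UAF1 is exposed to compound for 15 min, then Ub-Rho (150nM final) is added and fluorescence is read over time.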
# [2] = target: Cytochrome P450 3A4 (Homo sapiens) (UniProt P08684); experiment: qHTS Assay for Activators of Cytochrome P450 3A4 (AID 885); details: recombinant CYP3A4, Luciferin-PPXE luminescence, 60 min; series mostly up to 57.1 µM; note: nearly all actives have a fitted effect of over 65% in size
# Sequence of Cytochrome P450 3A4 (Homo sapiens) (P08684 whole entry, looked up): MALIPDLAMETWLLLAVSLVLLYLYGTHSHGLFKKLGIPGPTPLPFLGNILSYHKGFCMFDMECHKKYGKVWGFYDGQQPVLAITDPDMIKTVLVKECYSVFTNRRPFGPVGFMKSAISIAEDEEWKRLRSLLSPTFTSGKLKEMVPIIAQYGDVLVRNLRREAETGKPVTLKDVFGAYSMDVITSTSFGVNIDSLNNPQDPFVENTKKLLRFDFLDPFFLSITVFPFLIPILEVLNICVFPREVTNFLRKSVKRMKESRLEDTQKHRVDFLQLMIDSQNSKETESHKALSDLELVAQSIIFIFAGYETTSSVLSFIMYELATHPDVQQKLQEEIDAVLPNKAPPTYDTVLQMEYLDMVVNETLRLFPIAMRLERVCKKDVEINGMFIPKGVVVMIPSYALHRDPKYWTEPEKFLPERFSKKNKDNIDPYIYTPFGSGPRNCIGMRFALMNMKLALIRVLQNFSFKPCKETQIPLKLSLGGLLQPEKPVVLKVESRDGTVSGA
# In short: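 Luminescent readout of luciferin formed from 25 uM Luciferin-PPXE (KM level) by 20 nM CYP3A4 in 200 mM KPO4, with 60 min NADPH-driven reaction at room temperature after 10 min compound exposure. Ketoconazole (57 uM) defined 100% inhibition.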
# [3] = Primary qHTS for small molecule stabilizers of the endoplasmic reticulum resident proteome: Secreted ER Calcium Modulated Protein (SERCaMP) assay (AID 1508630); details: SH-SY5Y GLuc-SERCaMP (Gaussia luciferase released on ER calcium loss) secretion, thapsigargin, luminescence; series mostly up to 38.4 µM; note: % is set by controls: 0 for no effect and ±100 for the full control effect
# In short: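 The SH-SY5Y reporter protocol was run at 3 concentrations up to 38.3 uM (primary) or 11 concentrations (follow-up): 16 h compound, 100 nM thapsigargin for 4 h, then extracellular luciferase luminescence.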
# [4] = qHTS profiling of the MIPE4 collection as inhibitors of Plasmodium falciparum (3D7) proliferation (AID 743344; call rule not given here;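 note: scaled between DMSO vehicle wells and 0.29 µM artemisinin as full inhibition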); details: P. falciparum 3D7 in erythrocytes, SYBR Green DNA fluorescence, 72 h; at 5.51 µM (top of the series) unless noted
# In short: (§1)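 Parasite DNA was quantified by SYBR Green I fluorescence (ex 485, em 535 nm) after overnight lysis in saponin/Triton buffer at room temperature. Cultures at 0.3% parasitemia and 2.5% hematocrit were first exposed to compound for 72 h at 37 C; signals were normalised to artemisinin (0.29 uM) and vehicle wells.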
# [5] = qHTS profiling of the MIPE4 collection as inhibitors of Plasmodium falciparum (DD2) proliferation (AID 743345; call rule not given here); details: P. falciparum Dd2 in erythrocytes, SYBR Green DNA, 72 h; at 5.51 µM (top of the series) unless noted
# In short: as §1
# [6] = qHTS profiling of the MIPE4 collection as inhibitors of Plasmodium falciparum (DD2) proliferation (Rep 2) (AID 743346; call rule not given here); details: P. falciparum Dd2 in erythrocytes, SYBR Green DNA, 72 h; at 5.51 µM (top of the series) unless noted
# In short: as §1
# [7] = qHTS profiling of the MIPE4 collection as inhibitors of Plasmodium falciparum (HB3) proliferation (AID 743347; call rule not given here;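 note: plate controls were DMSO vehicle wells for no effect and artemisinin wells for full effect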); details: P. falciparum HB3 in erythrocytes, SYBR Green DNA, 72 h; at 5.51 µM (top of the series) unless noted
# In short: as §1
# [8] = AP1 Signaling Pathway (AID 357; active = well fitted curve in either direction with a large enough effect, not every such curve was filed as active;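 note: ME-180 reporter cells stimulated with EGF at its EC50 level; % is set by controls: 0 for no effect and ±100 for the full control effect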); details: ME-180 AP-1-bla reporter, EGF-induced, beta-lactamase ratio, 5 h; at 7.69 µM (top of the series) unless noted
# In short: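 In this screen, ME-180 cells in Opti-MEM with 0.5% dialyzed FBS received EC50 EGF and compound titrations for 5 h. AP-1 reporter beta-lactamase was detected via CCF4 ratio, giving AC50 for positive and negative modulators.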
# [9] = target: Cytochrome P450 1A2 (Homo sapiens) (UniProt P05177); experiment: p450-cyp1a2 (AID 410; calls by dose curve;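 note: -100% = full effect of reference inhibitor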); details: recombinant CYP1A2, luciferin-ME demethylation, luminescence; series mostly up to 57 µM
# Sequence of Cytochrome P450 1A2 (Homo sapiens) (P05177 whole entry, looked up): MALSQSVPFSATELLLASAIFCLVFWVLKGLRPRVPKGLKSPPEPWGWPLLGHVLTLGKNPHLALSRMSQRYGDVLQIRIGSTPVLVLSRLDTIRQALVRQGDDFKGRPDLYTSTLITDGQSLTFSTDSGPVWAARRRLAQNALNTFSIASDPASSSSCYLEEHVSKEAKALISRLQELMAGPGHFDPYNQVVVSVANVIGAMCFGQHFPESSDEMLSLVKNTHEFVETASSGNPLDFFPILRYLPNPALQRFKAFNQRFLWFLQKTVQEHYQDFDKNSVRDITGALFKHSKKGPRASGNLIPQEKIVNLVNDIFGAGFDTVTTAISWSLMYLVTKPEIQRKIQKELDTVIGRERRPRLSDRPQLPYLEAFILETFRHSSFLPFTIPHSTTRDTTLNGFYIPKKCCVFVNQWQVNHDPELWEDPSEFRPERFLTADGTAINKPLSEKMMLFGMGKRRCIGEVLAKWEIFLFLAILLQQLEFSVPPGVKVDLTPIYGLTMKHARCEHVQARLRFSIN
# In short: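 20nM CYP1A2, 100uM Luciferin-ME (=Km), 100mM KPO4; cpd 10 min RT; +NADPH regen, 60 min RT; stop/detect 20 min; luminescence. Normalized to furafylline 57 uM = full inhibition.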
# [10] = NFAT Signaling Pathway (AID 444; active = well fitted curve in either direction with a large enough effect, not every such curve was filed as active;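 note: carbachol stimulus at about its EC50 of 1 µM final; % is set by controls: 0 for no effect and ±100 for the full control effect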); details: Jurkat NFAT-bla M1, carbachol, beta-lactamase ratio, 5 h; at 7.69 µM (top of the series) unless noted
# In short: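 Jurkat cells with NFAT-driven β-lactamase reporter and co-expressed M1 receptor, stimulated with carbachol (final 1 uM, ~EC50), compound titration, 5 h at 37 °C. CCF4 loaded 1 h at RT; 460/530 nm ratio gave %activity and AC50.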
# [11] = Stat Signaling Pathway (AID 446; active = well fitted curve in either direction with a large enough effect, not every such curve was filed as active;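 note: ME-180 cervical cancer cells given 40 pM IL-6 alongside compound; SIE-controlled beta-lactamase reporter measured as 460/530 nm FRET emission ratio; % is set by controls: 0 for no effect and ±100 for the full control effect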); details: ME-180 SIE beta-lactamase reporter, IL-6 stimulated, 5 h; at 7.69 µM (top of the series) unless noted
# In short: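 FRET read-out (405 nm excitation, 460/530 nm emission) of a beta-lactamase reporter under a STAT-inducible element in ME-180 cervical carcinoma cells. Cells with compound receive 40 pM IL-6 for 5 h. Values are normalised to AC90 stimulation and AC90 JAK-inhibitor controls.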
# [12] = target: Glucocorticoid receptor (Homo sapiens) (UniProt P04150); experiment: GR-GFP Redistribution (AID 450;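 active = compounds whose dose series gives a full or clear partial fitted curve of increased nuclear translocation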; note: potency is the fitted concentration of half-maximal effect); details: U2OS GR-GFP nuclear translocation, laser cytometry, 2 h
# Sequence of Glucocorticoid receptor (Homo sapiens) (P04150 whole entry, looked up, the tested form may be a part): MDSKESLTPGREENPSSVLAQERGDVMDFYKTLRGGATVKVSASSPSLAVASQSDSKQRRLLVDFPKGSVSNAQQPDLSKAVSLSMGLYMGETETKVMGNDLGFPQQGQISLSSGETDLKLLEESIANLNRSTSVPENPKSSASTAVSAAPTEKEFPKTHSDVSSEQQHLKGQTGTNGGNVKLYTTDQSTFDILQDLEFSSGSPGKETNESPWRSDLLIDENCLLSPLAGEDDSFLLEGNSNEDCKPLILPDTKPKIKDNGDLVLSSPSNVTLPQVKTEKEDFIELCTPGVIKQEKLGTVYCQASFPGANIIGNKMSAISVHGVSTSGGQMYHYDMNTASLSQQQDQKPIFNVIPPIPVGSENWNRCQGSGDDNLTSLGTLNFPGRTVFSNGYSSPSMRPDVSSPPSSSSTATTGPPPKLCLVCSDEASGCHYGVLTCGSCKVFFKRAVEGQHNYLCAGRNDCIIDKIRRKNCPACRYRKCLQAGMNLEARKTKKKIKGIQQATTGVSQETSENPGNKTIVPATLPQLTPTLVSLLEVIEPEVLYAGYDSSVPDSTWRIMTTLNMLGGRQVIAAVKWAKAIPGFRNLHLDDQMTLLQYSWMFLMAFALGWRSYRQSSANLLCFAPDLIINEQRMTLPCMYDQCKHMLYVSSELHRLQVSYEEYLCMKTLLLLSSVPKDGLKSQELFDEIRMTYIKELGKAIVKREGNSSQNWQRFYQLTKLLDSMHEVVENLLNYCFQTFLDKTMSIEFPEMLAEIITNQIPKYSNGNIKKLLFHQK
# [13] = target: Glucocorticoid receptor (Homo sapiens) (UniProt P04150); experiment: GR-EFC Redistribution (AID 451; calls by dose curve; note: potency is the fitted concentration of half-maximal effect); details: CHO-K1 GR-EFC translocation, beta-gal luminescence, 2 h
# In short: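 CHO-K1 cells expressing nuclear EA and GR-ED fragments of b-gal; compounds titrated up to 46 uM final, 2 h at 37 C. GR nuclear translocation read as complemented b-gal luminescence after 1 h RT detection.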
# [14] = target: Mitogen-activated protein kinase 10 (Mus musculus) (UniProt Q61831); experiment: JNK3 AlphaScreen Assay (AID 530; active = well fitted curve in either direction with a large enough effect, not every such curve was filed as active); details: JNK3 lysate, c-Jun phosphorylation; series mostly up to 57.1 µM
# In short: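 HepG2 lysate (IL-1b/TNFa pre-activated) + biotin-GST-cJun 1-79 + anti-pSer73 cJun; cpd titration, 15 min RT; ATP 10 uM start; Tris pH 7.6, MgCl2, DTT, vanadate; beads in EDTA buffer; AlphaScreen.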
# [15] = target: 3',5'-cyclic-AMP phosphodiesterase 4B (Homo sapiens) (UniProt Q07343); experiment: qHTS Assay for Inhibitors of PDE-IV (AID 607; active = well fitted activation curve with a large enough effect in the main read-out, with a control signal flat, not every such curve was filed as active; note: % of control where 0% means no effect); details: HEK293 ACTOne CNG channel cells, membrane potential fluorescence; series mostly up to 22.9 µM
# Sequence of 3',5'-cyclic-AMP phosphodiesterase 4B (Homo sapiens) (Q07343 whole entry, looked up): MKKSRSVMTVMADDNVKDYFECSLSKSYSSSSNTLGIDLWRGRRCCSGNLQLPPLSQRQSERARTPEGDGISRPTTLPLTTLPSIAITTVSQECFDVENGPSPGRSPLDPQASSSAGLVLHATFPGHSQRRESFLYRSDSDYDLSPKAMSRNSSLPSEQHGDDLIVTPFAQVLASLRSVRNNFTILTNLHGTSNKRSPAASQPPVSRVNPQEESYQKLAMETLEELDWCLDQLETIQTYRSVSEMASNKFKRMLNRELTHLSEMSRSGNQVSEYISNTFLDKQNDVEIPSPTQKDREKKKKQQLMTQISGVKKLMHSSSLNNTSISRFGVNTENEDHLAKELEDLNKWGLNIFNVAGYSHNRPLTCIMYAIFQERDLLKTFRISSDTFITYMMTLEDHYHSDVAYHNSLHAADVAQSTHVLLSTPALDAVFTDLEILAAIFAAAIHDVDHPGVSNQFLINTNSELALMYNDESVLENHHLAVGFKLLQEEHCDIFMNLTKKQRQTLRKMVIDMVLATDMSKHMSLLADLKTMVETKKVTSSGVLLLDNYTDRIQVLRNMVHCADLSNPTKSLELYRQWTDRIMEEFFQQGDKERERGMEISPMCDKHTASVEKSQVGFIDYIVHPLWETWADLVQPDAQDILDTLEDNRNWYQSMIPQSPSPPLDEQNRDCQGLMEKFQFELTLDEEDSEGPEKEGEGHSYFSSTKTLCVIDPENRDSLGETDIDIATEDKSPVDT
# In short: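 Cell-based read-out of cAMP via a modified cyclic nucleotide-gated channel and membrane potential dye (535/590 nm) in HEK293 cells expressing PDE4 endogenously. Compounds tested up to 22.9 uM final; 100 uM RO 20-1724 reference.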
# [16] = target: Cytochrome P450 2C9 (Homo sapiens) (UniProt P11712); experiment: qHTS Assay for Inhibitors and Substrates of Cytochrome P450 2C9 (AID 883); details: recombinant CYP2C9, luciferin-H luminescence, 60 min; series mostly up to 57.1 µM; note: % is set by controls: 0 for no effect and ±100 for the full control effect; nearly all actives have a fitted effect of over 60% in size
# Sequence of Cytochrome P450 2C9 (Homo sapiens) (P11712 whole entry, looked up): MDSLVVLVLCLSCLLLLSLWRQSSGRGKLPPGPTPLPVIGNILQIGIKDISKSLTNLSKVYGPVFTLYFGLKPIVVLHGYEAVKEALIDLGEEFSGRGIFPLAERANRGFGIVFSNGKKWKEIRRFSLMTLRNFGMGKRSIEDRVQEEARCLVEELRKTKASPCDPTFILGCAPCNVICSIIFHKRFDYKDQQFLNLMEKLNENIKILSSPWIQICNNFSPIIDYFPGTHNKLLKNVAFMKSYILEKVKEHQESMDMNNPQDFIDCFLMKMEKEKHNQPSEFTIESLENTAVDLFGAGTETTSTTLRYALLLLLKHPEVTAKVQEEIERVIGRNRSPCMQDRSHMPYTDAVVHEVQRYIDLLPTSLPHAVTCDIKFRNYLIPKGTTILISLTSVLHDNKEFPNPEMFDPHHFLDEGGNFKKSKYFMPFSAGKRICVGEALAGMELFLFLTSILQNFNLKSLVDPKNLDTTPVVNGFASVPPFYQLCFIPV
# In short: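 Human CYP2C9 (10nM) with Luciferin-H at 100uM (its KM) in 25mM KPO4; compound preincubated 10 min at 37C, then NADPH regeneration for 60 min at 37C. Luciferin read by luminescence after detection reagent; normalized to 57uM sulphaphenazole as full inhibition.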
# [17] = target: Cytochrome P450 2D6 (Homo sapiens) (UniProt P10635); experiment: qHTS Assay for Inhibitors and Substrates of Cytochrome P450 2D6 (AID 891); details: recombinant CYP2D6, luciferin-ME EGE luminescence; series mostly up to 57.1 µM; note: potency is the fitted concentration of half-maximal effect; nearly all actives have a fitted effect of over 60% in size
# Sequence of Cytochrome P450 2D6 (Homo sapiens) (P10635 whole entry, looked up): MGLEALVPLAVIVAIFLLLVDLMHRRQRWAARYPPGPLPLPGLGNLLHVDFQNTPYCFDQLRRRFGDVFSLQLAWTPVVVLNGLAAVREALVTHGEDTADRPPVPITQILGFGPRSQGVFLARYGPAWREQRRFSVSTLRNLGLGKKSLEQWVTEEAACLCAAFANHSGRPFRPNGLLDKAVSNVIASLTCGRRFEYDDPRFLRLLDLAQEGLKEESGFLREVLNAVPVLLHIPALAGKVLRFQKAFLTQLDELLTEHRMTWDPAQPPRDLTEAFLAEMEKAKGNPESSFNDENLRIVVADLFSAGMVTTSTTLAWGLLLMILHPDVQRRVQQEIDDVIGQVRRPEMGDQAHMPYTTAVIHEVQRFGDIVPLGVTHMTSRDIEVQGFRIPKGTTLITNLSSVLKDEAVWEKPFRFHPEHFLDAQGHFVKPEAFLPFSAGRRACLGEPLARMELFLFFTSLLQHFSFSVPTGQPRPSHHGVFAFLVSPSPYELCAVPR
# In short: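 Luminescent read-out of luciferin formed by 5 nM human CYP2D6 demethylating 30 uM Luciferin-ME EGE (Km level) over 60 min at room temperature after NADPH regeneration addition. Data normalized to full inhibition by 1.43 uM quinidine.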
# [18] = target: Cytochrome P450 2C19 (Homo sapiens) (UniProt P33261); experiment: qHTS Assay for Inhibitors and Substrates of Cytochrome P450 2C19 (AID 899); details: recombinant CYP2C19, luciferin-H EGE luminescence; series mostly up to 57.1 µM; note: % is set by controls: 0 for no effect and ±100 for the full control effect; nearly all actives have a fitted effect of over 60% in size
# In short: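 5 nM human CYP2C19 with 10uM Luciferin-H EGE (at KM) in 50mM KPO4, compound preincubated 10 min at 37C, then NADPH regeneration for 60 min at 37C. Luciferin read by luminescence after detection reagent; normalized to 57uM ketoconazole as full inhibition.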
# [19] = qHTS Assay for Lipid Storage Modulators (AID 1519; calls by dose curve); details: Drosophila S3 cells, BODIPY lipid droplet/cell ratio, laser cytometry, cells loaded with oleic acid
# In short: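 Cells seeded at 5,000 per well were treated with compounds over a concentration series and loaded with oleic acid (400 uM, as added). Lipid droplet fluorescence (488 nm excitation, 500-530 nm channel) was read by laser-scanning cytometry and normalized to 20 uM Triacsin C.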
# [20] = target: DNA dC->dU-editing enzyme APOBEC-3G (Homo sapiens) (UniProt Q9HC16); experiment: qHTS for inhibitors of Vif-A3G interactions: Validation (AID 588379); details: Vif-A3G protein interaction assay; series mostly up to 46.1 µM; note: 0% is about no effect
# Sequence of DNA dC->dU-editing enzyme APOBEC-3G (Homo sapiens) (Q9HC16 whole entry, looked up): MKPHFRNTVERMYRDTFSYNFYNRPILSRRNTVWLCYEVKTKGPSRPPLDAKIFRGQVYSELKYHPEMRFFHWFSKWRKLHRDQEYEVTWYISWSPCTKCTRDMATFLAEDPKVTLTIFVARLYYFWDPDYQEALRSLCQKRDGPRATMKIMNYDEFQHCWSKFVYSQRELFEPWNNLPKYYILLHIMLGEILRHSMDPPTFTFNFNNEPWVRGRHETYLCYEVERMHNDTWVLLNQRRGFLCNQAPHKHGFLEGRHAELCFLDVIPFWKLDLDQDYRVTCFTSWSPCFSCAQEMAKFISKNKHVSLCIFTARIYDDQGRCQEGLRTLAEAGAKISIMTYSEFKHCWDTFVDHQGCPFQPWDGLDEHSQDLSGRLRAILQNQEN
# In short: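 Yellow fluorescence (Ex 488, Em 500-530) of Vif-coexpressing HeLa A3G-eYFP cells, scanned by Acumen cytometer, reports blocked A3G degradation. Cells plated at 700/well overnight at 37 deg C before compound addition, then a further overnight compound incubation at 37 deg C.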
# [21] = target: Cytochrome P450 3A4 (Homo sapiens) (UniProt P08684); experiment: qHTS Assay for Inhibitors and Substrates of Cytochrome P450 3A4 (AID 884); details: recombinant CYP3A4, Luciferin-PPXE luminescence; series mostly up to 57.1 µM; note: nearly all actives have a fitted effect of over 50% in size; note: potency is the fitted concentration of half-maximal effect
# In short: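 Luminescent readout of luciferin produced by CYP3A4 (20 nM) dealkylation of Luciferin-PPXE, 25 uM (its KM). NADPH-driven reaction ran 60 min at RT after 10 min compound preincubation; data scaled to 57 uM ketoconazole as 100% inhibition.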
# [22] = qHTS Assay for Identification of Small Molecule Agonists for Hypoxia Response Element Signaling Pathway (AID 914; active = well fitted activation curve with a large enough effect in the signal ratio, with a control signal flat, not every such curve was filed as active; the % refers to the signal ratio; note: potency is the fitted concentration of half-maximal effect); details: ME-180 (cervical carcinoma) HRE-bla reporter, beta-lactamase ratio, CoCl2, 17 h; activation: stronger effect = higher value
# In short: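 In Opti-MEM containing 0.5% dialyzed FBS and 10 mM HEPES, ME-180 HRE-bla cells received a compound titration and EC50 CoCl2. They were incubated 17 hours, then CCF4-loaded 2.5 hours at room temperature before ratio reading.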
smiles,measurement,setting,value
COCCNc1nc(-c2ccccc2C(F)(F)F)nc2ccccc12,Potency,[1],inactive
O=C(CCCc1ccc(-c2ccccc2F)cc1)Nc1ccc(O)cc1,Potency,[2],inactive
same,outcome,[3],inactive
NCCC[C@H](N)CC(=O)N[C@H]1CNC(=O)[C@H]([C@H]2C[C@H](O)N=C(N)N2)NC(=O)C(=CNC(N)=O)NC(=O)[C@H](CO)NC(=O)[C@H](CO)NC1=O (β3hOrn-[Dap]SS[ΔAla(3-NHCONH2)][X4]; lactam 1-C),"parasite growth, % of DMSO control",[4],66.2%
same,"parasite growth remaining, % of DMSO control (lower = more inhibition)",[5],79.9%
same,"parasite growth, % of control (lower = inhibition)",[6],92.5%
same,"growth, % of control",[7],71.8%
same,outcome,[3],inactive
CC[C@@]12CCCN3CCc4c(n(c5ccccc45)[C@](O)(C(=O)OC)C1)[C@H]32,"activity change, negative = inhibition",[8],13.8% [at 17.2 µM] (inactive)
same,Potency,[9],inactive
same,"activity change, negative = inhibition",[10],-8.76% [at 17.2 µM] (inactive) and -13.1% [at 17.2 µM] (inactive)
same,"activity, negative = inhibition",[11],4.76% [at 17.2 µM] (inactive) and 8.92% [at 17.2 µM] (inactive)
same,Potency,[12],> 20.6 µM (inactive) and > 46 µM (inactive)
same,Potency,[13],> 20.6 µM (inactive) and > 46 µM (inactive)
same,Potency,[14],inactive
same,Potency,[15],inactive
same,Potency,[16],inactive
same,Potency,[2],inactive
same,Potency,[17],0.251 µM (active)
same,Potency,[18],inactive
same,"activity change, negative = inhibition",[19]; at 25.7 µM (top of the series),-1.27% (inactive) and -2.91% (inactive)
same,"activity change, negative = inhibition",[19]; at 57.5 µM (top of the series),0.0973% (inactive)
same,max response,[19]; measured here: cell count channel max response,5.49% and 0.925% and 3.19%
same,max response,[19]; measured here: lipid channel max response,4.14% and 0.607% and 6.95%
same,Potency,[1],inactive
same,outcome,[20],inactive
COc1ccc(Oc2ncc3nc(-c4cccs4)c(=O)n(Cc4cccc(OC)c4)c3n2)cc1,Potency,[9],inactive
same,"activity change, negative = inhibition",[10],-5.95% (inactive)
same,Potency,[12],> 9.22 µM (inactive)
same,Potency,[13],> 46 µM (inactive)
same,Potency,[21],3.98 µM (active)
same,Potency,[2],inactive
same,Potency,[22],3.16 µM (active)
same,outcome,[3],inactive
C/C(=C\COc1cc(=O)[nH]c2ccccc12)CCC(O)C(C)(C)O (configuration not stated),Potency,[21],inactive
same,outcome,[20],inactive
same,outcome,[3],inactive
